# T cruzi growth-1: T. cruzi intracellular proliferation inhibitors, primary screen, cell-based, beta-gal Tulahuen parasites, NIH3T3 host, luminescence; 5.9% of 77,000 active; inhibition, % at 8.34 µM; T. cruzi beta-gal in NIH3T3, GalScreen luminescence, 90 h;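 active = mean inhibition above about 93%, with at least 55% of replicates each passing it, limit read from the data, passing the limit was not always enough; inconclusive = only one of those two conditions holds; inactive = neither condition holds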
# Pf Dd2 growth: P. falciparum Dd2 growth inhibitors, primary screen, SYBR Green fluorescence, single dose replicates; 72 h; active compounds read low; activity change, % at 10 µM; 2.3% of 94,000 active; AID 1159554, 2015; in the data active = activity change below about -80%; inconclusive = no clear call, values can overlap the other calls
# C diff HTS: C. difficile growth inhibitors, primary screen, HTS; 0.25% of 86,000 active; Clostridium difficile clinical isolate growth, OD600, 24 h; active compounds read low; AID 1259249, 2017; growth activity, negative = inhibition, % at 16 µg/mL (by protocol);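 active = mean growth activity at or below -80% and every replicate also at or below -80%; inconclusive = mean at or below -80% but some replicate above -80%; inactive = mean growth activity above -80%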
# T cruzi growth-2: T. cruzi intracellular proliferation inhibitors, confirmation, cell-based, NIH3T3 host, beta-gal parasite, luminescence, cherry-pick; shares compounds with T cruzi growth-1; 72% of 5,600 active; AID 651739, 2012; T. cruzi beta-gal in NIH3T3, GalScreen luminescence, 90 h; inhibition, % at 8.35 µM;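 active = mean replicate inhibition above about 95% and at least 55% of replicates individually reaching it, limit read from the data; inconclusive = only one of the two criteria is met; inactive = neither criterion is met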
# T cruzi growth-3: inhibitors of intracellular T. cruzi replication, confirmation, NIH3T3 host cells, beta-gal parasites, cherry-pick, set 2. 21% of 5,600 active. AID 651740, 2012. shares compounds with T cruzi growth-1. inhibition, % at 2.09 µM. T. cruzi beta-gal in NIH3T3, GalScreen luminescence, 90 h;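 active = mean inhibition above about 95%, with at least 55% of replicates also reaching it, limit read from the data; inconclusive = meets just one of the two conditions; inactive = meets neither condition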
# 3T3 cytotox: cytotoxicity in mouse NIH/3T3 fibroblasts, confirmation, cytotoxicity control for T. cruzi proliferation inhibitor project, cell-based, cherry-pick, single point; shares compounds with T cruzi growth-1; NIH/3T3 viability, CellTiter-Glo ATP luminescence, 90 h; cytotoxicity (signal decrease), % at 8.35 µM; 14% of 5,600 active;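 active = mean signal decrease across replicates above about 35% based on untreated-well scatter, with enough replicates individually passing, limit read from the data; inconclusive = no rule stated though some were filed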
# NIH3T3 tox 2: NIH/3T3 fibroblast cytotoxicity, confirmation, cytotoxicity control, cell-based, cherry-pick, single point, set 2. shares compounds with T cruzi growth-1. NIH/3T3 viability, CellTiter-Glo ATP luminescence, 90 h. inhibition, % at 24.9 µM. 56% of 5,600 active. AID 651744, 2012;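 active = mean loss of cell viability signal at or above a set limit, and enough replicates individually reaching it; inconclusive = meets only the mean limit or only the replicate share; inactive = meets neither condition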
# Numbers stand for hits; 0 = inactive; ? = inconclusive; - = no result given; ! = not confirmed by another sample. Most compounds without a hit are left out; they make up all but 6.8% or so of the library.
SMILES,T cruzi growth-1,Pf Dd2 growth,C diff HTS,T cruzi growth-2,T cruzi growth-3,3T3 cytotox,NIH3T3 tox 2
CN(C)C(=O)c1cccc(-c2ccc3c(c2)[C@H]2[C@H](CCN2C(=O)c2cnccn2)[C@@H](CO)N3)c1,0,0,0,-,-,-,-
CO[C@H]1CN(C)C(=O)c2cc(NC(=O)c3ccc(Oc4ccccc4)cc3)ccc2OC[C@@H](C)NC[C@H]1C,0,0,0,-,-,-,-
COc1ccc(NC(=O)N2CCCCN3[C@@H](CO)[C@@H](c4ccc(-c5ccccc5C)cc4)[C@@H]3C2)cc1,107.9,0,0,0,0,110.7,101.8
CN(C)C(=O)c1cccc(-c2ccc([C@H]3[C@@H](CO)N4CCCCN(CCC(F)(F)F)C[C@H]34)cc2)c1,103,0,0,99,0,0,0
COc1ccc(NC(=O)N2CCCCN3[C@H](CO)[C@@H](c4ccc(-c5ccccc5F)cc4)[C@H]3C2)cc1,0,0,0,-,-,-,-
CCCC#Cc1ccc2c(c1)O[C@H](CN(C)S(=O)(=O)c1cccc(F)c1)[C@@H](C)CN([C@@H](C)CO)S2(=O)=O,114,0,0,100,117,0,104
C[C@@H]1CN([C@H](C)CO)C(=O)c2cccc(NC(=O)CCCCCC(=O)Nc3ccccc3N)c2O[C@@H]1CN(C)S(C)(=O)=O,-,0,0,-,-,-,-
C[C@@H]1CN([C@H](C)CO)S(=O)(=O)c2ccc(-c3ccccc3F)cc2O[C@@H]1CN(C)C(=O)C1CC1,0,0,0,-,-,-,-
O=C(Nc1cc(F)ccc1F)N[C@H]1C=C[C@@H](CC(=O)N2CCc3ccccc3C2)O[C@H]1CO,0,0,-,-,-,-,-
C[C@H](CO)N1C[C@H](C)[C@H](CN(C)Cc2cccc(F)c2)Oc2cc(C#Cc3ccccn3)ccc2S1(=O)=O,124.4,0,0,103.3,103.4,0,0
O=C(C[C@H]1CC[C@@H]2[C@H](COC[C@H](O)CN2C(=O)c2ccncc2)O1)NC1Cc2ccccc2C1,0,0,0,-,-,-,-
CCCN(C)C[C@H]1OCCCC[C@@H](C)Oc2ccc(NC(=O)Nc3ccccc3)cc2C(=O)N([C@H](C)CO)C[C@@H]1C,0,-,0,-,-,-,-
COc1ccc(C[C@@H]2CCc3cnnn3COC[C@@H](Cc3ccccc3)NC2=O)cc1,-,-,0,-,-,-,-
CCC(=O)N(C)C[C@H]1Oc2cc(C#CC3CCCCC3)ccc2S(=O)(=O)N([C@H](C)CO)C[C@H]1C,0,0,0,-,-,-,-
C[C@@H]1CN([C@@H](C)CO)S(=O)(=O)c2ccc(-c3cccnc3)cc2O[C@@H]1CN(C)C(=O)C1CC1,0,0,-,-,-,-,-
CN(C)CC(=O)N[C@@H]1CC[C@@H](CCNC(=O)Nc2ccc(F)cc2)O[C@@H]1CO,0,0,-,-,-,-,-
COc1ccc(S(=O)(=O)N[C@H]2C=C[C@@H](CC(=O)N3CCC(Cc4ccccc4)CC3)O[C@H]2CO)cc1,109.7,0,0,0,0,0,70.0
COc1ccc(S(=O)(=O)Nc2ccc3c(c2)C(=O)N([C@@H](C)CO)C[C@@H](C)[C@H](CN(C)C(=O)Nc2cccc4ccccc24)OCCCC[C@H](C)O3)cc1,0,0,0,-,-,-,-
C[C@@H]1CN([C@@H](C)CO)S(=O)(=O)c2ccc(-c3ccccc3)cc2O[C@@H]1CN(C)S(=O)(=O)c1ccccc1F,119,0,0,102,103,0,46
COc1ccc(NC(=O)Nc2ccc3c(c2)C(=O)N([C@@H](C)CO)C[C@@H](C)[C@H](CN(C)Cc2ccccc2)OCCCC[C@@H](C)O3)cc1,97.9,0,0,110.5,0,0,0
C[C@H](CO)N1C[C@H](C)[C@H](CN(C)Cc2ccccc2)Oc2ncc(/C=C/c3ccccc3)cc2C1=O,120!,0,0,117,0,37,102
CCC(=O)N1[C@H](C(=O)N2CCCCC2)[C@@H](CO)[C@@H]2Cn3c(ccc(-c4cccc(F)c4)c3=O)[C@@H]21,-,0,0,-,-,-,-
COc1cccc(S(=O)(=O)N(C)C[C@@H]2Oc3ncc(/C=C/c4ccccc4)cc3C(=O)N([C@H](C)CO)C[C@@H]2C)c1,106,0,0,105,0,?,77
C[C@H](CO)N1C[C@H](C)[C@@H](CN(C)S(=O)(=O)c2ccccc2)Oc2ncc(/C=C/c3ccccc3)cc2C1=O,125,0,0,108,0,0,0
CC1C=NC(S(=O)(=O)N2CC[C@H]3[C@@H](CO)N(C)c4ccc(-c5cccc(F)c5)cc4[C@H]32)=N1 (some centres undefined),0,0,0,-,-,-,-
SMILES,T cruzi growth-1,Pf Dd2 growth,C diff HTS,T cruzi growth-2,T cruzi growth-3,3T3 cytotox,NIH3T3 tox 2
C[C@@H]1CN([C@H](C)CO)C(=O)c2cc(NS(=O)(=O)c3ccccc3)ccc2O[C@@H]1CN(C)Cc1ccc(C(=O)O)cc1,0,0,0,-,-,-,-
COc1ccc(NC(=O)Nc2ccc3c(c2)C(=O)N([C@H](C)CO)C[C@@H](C)[C@@H](CN(C)C(=O)Nc2ccc(OC)cc2)OCCCC[C@@H](C)O3)cc1,-,0,0,-,-,-,-
C[C@@H]1CCCCO[C@@H](CN(C)Cc2ccc(C(F)(F)F)cc2)[C@@H](C)CN([C@H](C)CO)C(=O)c2cc(NC(=O)Nc3ccc(F)cc3)ccc2O1,102,0,-,101,0,0,0
COc1ccccc1C#Cc1ccc2c(c1)[C@@H]1[C@@H](CCN1S(=O)(=O)c1ccc(F)cc1)[C@@H](CO)N2,-,0,0,-,-,-,-
C[C@@H]1CCCCO[C@H](CN(C)S(=O)(=O)c2cccs2)[C@H](C)CN([C@H](C)CO)C(=O)c2cc(NC(=O)Nc3ccc(F)cc3)ccc2O1,?,-85,0,113,100,0,0
C[C@@H]1CN([C@H](C)CO)C(=O)Cc2cc(NS(=O)(=O)c3ccccc3)ccc2O[C@@H]1CN(C)Cc1ccc(-c2ccccc2)cc1,0,0,0,-,-,-,-
C[C@@H]1CCCCO[C@@H](CN(C)Cc2ccc(Cl)c(Cl)c2)[C@H](C)CN([C@@H](C)CO)C(=O)c2cc(NC(=O)Nc3ccccc3)ccc2O1,0,0,0,-,-,-,-
C[C@@H]1CCCCO[C@H](CN(C)CC2CC2)[C@H](C)CN([C@@H](C)CO)C(=O)c2cc(NC(=O)Nc3ccc(F)cc3)ccc2O1,0,0,0,-,-,-,-
COCC(=O)N1CCCCN2[C@H](CO)[C@@H](c3ccc(C#Cc4ccc(OC)cc4)cc3)[C@@H]2C1,107.6,0,0,?,0,0,86.1
C/C=C/c1ccc2c(c1)O[C@H](CN(C)Cc1cncnc1)[C@@H](C)CN([C@@H](C)CO)S2(=O)=O,-,0,0,-,-,-,-
C[C@@H]1CCCCO[C@@H](CN(C)C(=O)CCCN(C)C)[C@H](C)CN([C@@H](C)CO)C(=O)c2cc(N(C)C)ccc2O1,0,0,0,-,-,-,-
C[C@@H]1CN([C@H](C)CO)C(=O)Cc2cc(NS(=O)(=O)c3ccc(F)cc3)ccc2O[C@H]1CN(C)Cc1ccc(C(=O)Nc2ccccc2N)cc1,-,0,0,-,-,-,-

# Compound activity deposited in PubChem by Broad Institute.
